Test results from PubChem BioAssay (NCATS).
Records with an inconclusive call do not appear. Unmarked numbers belong to inactive results. The source made the active and inactive calls. Calls come from the whole dose curve; as a rule, active = well fitted inhibition curve with a large enough effect; inconclusive = small, poorly fitted or top-dose-only effect; inactive = flat fitted curve, though single readings scatter.

Target: Calcium and integrin-binding protein 1 (Homo sapiens) (UniProt Q99828)
Assay: Primary qHTS for Identification of Calcium Integrin Binding Protein 1 (CIB1) Competitor (AID 1508620);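 note: GST tagged CIB1 binding a fluorescein labelled alphaIIb integrin peptide tracer; top concentration of the series differs between compounds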
Conditions: CIB1-GST / FITC-alphaIIb peptide fluorescence polarization; series mostly up to 114 µM; activity change, negative = inhibition: at the top concentration
In short: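 Fluorescence polarization competition: CIB1-GST (1 uM final) preincubated with compound 15 min at room temperature, then FITC-labeled alphaIIb peptide (100 nM final) added for another 15 min. Polarization read at Ex 480/Em 540.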
% is set by controls: 0 for no effect and ±100 for the full control effect.

Calcium and integrin-binding protein 1 (Homo sapiens), sequence (Q99828 whole entry, looked up): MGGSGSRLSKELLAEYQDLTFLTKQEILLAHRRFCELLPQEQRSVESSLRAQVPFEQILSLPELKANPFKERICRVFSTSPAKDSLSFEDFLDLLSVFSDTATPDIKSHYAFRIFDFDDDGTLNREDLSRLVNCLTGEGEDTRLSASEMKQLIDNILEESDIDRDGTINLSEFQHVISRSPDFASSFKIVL

`O=C(O)c1ccc(CSc2nnc(-c3cccc(S(=O)(=O)NC4CCCC4)c3)n2-c2ccc(F)cc2)cc1` was tested. Which “activity change, negative = inhibition” value did it give?
Its value is 1.49%.

With `COc1nccc(-c2nc(Nc3ccc(F)c(F)c3)c3ccccc3n2)c1Cl` as the compound, how does the “activity change, negative = inhibition” value read?
The value was 5.91%.

`Cc1cc(C)nc(NC(=S)N2CCN(c3cccc4ccccc34)CC2)c1` was tested. Which “activity change, negative = inhibition” value did it give?
The value was -8.69%.

With `O=[N+]([O-])c1cc(C(F)(F)F)ccc1N1CCN(C(=S)Nc2cc(Cl)ccn2)CC1` as the compound, how does the “activity change, negative = inhibition” value read?
Its value is 2.33%.

How did the “activity change, negative = inhibition” value turn out when `FC(F)(F)c1cccc(N2CCN(C(=S)Nc3ncnc4ccccc34)CC2)c1` was run?
Its value is 12.6%.

How did the Potency turn out when `Cc1cc(C)nc(NC(=S)N2CCN(c3nccs3)CC2)c1` was run?
The Potency was “inactive”.

With `CC(C)(C)OC(=O)NCC(=O)NNC(=O)C(C(=O)OCc1ccccc1)c1ccccc1` (stereo not given) as the compound, how does the “activity change, negative = inhibition” value read?
Its value is 1.53%.

How did the “activity change, negative = inhibition” value turn out when `Cc1ccc(NS(=O)(=O)c2cc3c(cc2/C=C/c2ccccc2)NC(=O)CO3)cc1C` was run?
Its value is 1.45%.

How did the “activity change, negative = inhibition” value turn out when `COc1ccc(C2=Nn3c(nnc3-c3ccccc3O)SC2)cc1` was run?
Its value is -0.42%.

For `Oc1ccc(CNc2ccc(F)cc2Cl)c2cccnc12`, which “activity change, negative = inhibition” value is on record?
Its value is 18.8%.

How did the “activity change, negative = inhibition” value turn out when `COc1cc(NC(=O)c2cnn3c(C)cc(C)nc23)cc(OC)c1OC` was run?
The value was 1.68%.

`CC(C)(C)OC(=O)N1CCN(c2ccc(NCc3ccc(-c4ccc(C#N)cc4)nc3)cc2)CC1` was tested. Which “activity change, negative = inhibition” value did it give?
Its value is 0.0168%.

Which “activity change, negative = inhibition” value does the source give for `Cc1cnc(-c2ccccc2C(C)C)nc1NCc1ccc(-c2ccnc(C(F)(F)F)c2)cc1` here?
The value was 3.21%.

`COc1cccc(C2C(C#N)=C(NC(=O)NCc3ccccc3)Oc3ccc4ccccc4c32)c1` (stereo not given) was tested. Which “activity change, negative = inhibition” value did it give?
Its value is 12.9%.

With `CCOC(=O)c1c(/C=N/Nc2ccccc2)c2sc(C)cc2n1C` as the compound, how does the “activity change, negative = inhibition” value read?
The value was -2.79%.

`CC(C)(C)c1ccc(C(=O)NCC(=O)OC(C(=O)Nc2cc(C(F)(F)F)ccc2Cl)c2ccccc2)cc1` (stereo not given) was tested. Which “activity change, negative = inhibition” value did it give?
The value was -3.75%.

For `CCOC(=O)c1[nH]c2c(c1C)CCC(c1ccco1)C2` (stereo not given), which “activity change, negative = inhibition” value is on record?
Its value is -3.07%.

`COC(=O)c1ccccc1-c1ccc(/C=c2\sc3nc4cc(Br)cnc4n3c2=O)o1` was tested. Which “activity change, negative = inhibition” value did it give?
The value was 82.8%.

`Cc1ccnc(NC(=S)N2CCN(c3ncc(C(F)(F)F)cc3Cl)CC2)c1` was tested. Which “activity change, negative = inhibition” value did it give?
Its value is -8.46%.

With `Cc1cc2c(s1)c1cnn(Cc3c(F)c(F)c(C)c(F)c3F)c(=O)c1n2C` as the compound, how does the “activity change, negative = inhibition” value read?
The value was 7.83%.

With `COc1ccnc(NCc2ccc(O)c3ncccc23)c1` as the compound, how does the “activity change, negative = inhibition” value read?
Its value is 8.74%.

With `Cc1ccc(OCCn2c(CCNC(=O)C(C)(C)C)nc3ccccc32)cc1` as the compound, how does the “activity change, negative = inhibition” value read?
Its value is 5.75%.

Which “activity change, negative = inhibition” value does the source give for `O=C1CCc2cc(S(=O)(=O)Nc3cccc(F)c3)ccc2N1` here?
The value was 0.47%.

`C=CCNc1nnc(-c2cccc3ccccc23)o1` was tested. Which “activity change, negative = inhibition” value did it give?
The value was 0.526%.

For `CSc1ccccc1-c1ccc(Nc2nc(-c3ccncc3)nc3ccccc23)cc1F`, which “activity change, negative = inhibition” value is on record?
Its value is 6.31%.

`Cc1ccc(C(=O)Nc2ccc(N3CCOCC3)cc2)cc1` was tested. Which “activity change, negative = inhibition” value did it give?
The value was -2.12%.

With `COc1ccc2c(=O)n3nc(Nc4ccc5c(c4)CCC5)sc3nc2c1` as the compound, how does the “activity change, negative = inhibition” value read?
Its value is 0.645%.

`CC(=O)N1CCc2cc(S(=O)(=O)Nc3ccc(C)c(C)c3)ccc21` was tested. Which “activity change, negative = inhibition” value did it give?
Its value is -1.8%.

`Cc1csc(CNc2ncnc3ccc(-c4ccc5c(c4)OCCO5)cc23)c1` was tested. Which “activity change, negative = inhibition” value did it give?
Its value is 0.566%.

How did the “activity change, negative = inhibition” value turn out when `N=c1c2c(ccn1-c1ccccc1)Oc1ccc3ccccc3c1C2c1ccccc1` (stereo not given) was run?
Its value is 1.52%.

With `CN(C)CCCNC(=O)c1ccc(-c2cnc3c(O)ccc(C(=O)O)c3c2)cc1` as the compound, how does the “activity change, negative = inhibition” value read?
Its value is -5%.

`O=C(O)c1ccc(O)c2ncc(N3CCCN(CCCc4ccncc4)CC3)cc12` was tested. Which “activity change, negative = inhibition” value did it give?
The value was -7.37%.

`N#CN1CCC(NS(=O)(=O)c2ccc(C(F)(F)F)cc2)C1` (stereo not given) was tested. Which “activity change, negative = inhibition” value did it give?
Its value is -2.58%.

For `O=C1CCc2cc([S+](=O)([O-])NC3CCOCC3)ccc2N1`, which “activity change, negative = inhibition” value is on record?
The value was 2.54%.

Which “activity change, negative = inhibition” value does the source give for `O=C1CCCC2=C1C(c1[nH]ncc1Cl)N=C(Nc1nc3cc(F)ccc3o1)N2` (stereo not given) here?
The value was -2.71%.

Which “activity change, negative = inhibition” value does the source give for `Cc1ccc(NS(=O)(=O)c2cc3c(cc2N2CCCC2)NC(=O)CC3)cc1C` here?
Its value is -9.69%.

How did the “activity change, negative = inhibition” value turn out when `Cn1nnnc1Sc1ncnc2scc(-c3ccccc3C#N)c12` was run?
The value was 0.531%.

For `Cc1ccc(NS(=O)(=O)c2cccc(C(=O)O)c2)cc1C`, which “activity change, negative = inhibition” value is on record?
Its value is -1.51%.

Which “activity change, negative = inhibition” value does the source give for `Cc1cc(-c2nc(Nc3ccc(F)c(F)c3)c3ccccc3n2)cc(C)n1` here?
Its value is 6.53%.

For `COc1cccc(Nc2nn3c(=O)c4ccccc4nc3s2)c1`, which “activity change, negative = inhibition” value is on record?
The value was 4.13%.
